# TrxR1 substrate: is turned over as a substrate by rat TrxR1; O89049; purified TrxR1 substrate turnover, NADPH consumption readout; Potency, µM (series often up to 114 µM), for inactives: at the highest dose activity change, negative = substrate turnover; hit rate 0.01% among 390,000; AID 588456; also: potency is read from the fitted curve at half-maximal effect; nearly all actives have a fitted effect of over 50% in size
#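 Rat TrxR1, dispensed at 90 nM, was prereduced with 400 uM NADPH (final) for 5 min at ~22 deg C, then incubated with compound 15 min before 400 uM selenite. A first-read NADPH fluorescence drop versus no-compound background flagged substrates.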
# GLS inh: glutaminase GLS (human) inhibition; O94925; GLS enzymatic activity, qHTS titration; Potency, µM (titrated, usually from 45.5 µM), inactives show at the top dose activity change, negative = inhibition, hits mostly inhibitors; hit rate 0.21% among 410,000; AID 624170; also: potency is read from the fitted curve at half-maximal effect
#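 Coupled fluorescence readout: glutamate oxidase/HRP/Amplex Red detect glutamate formed by hKGA from L-glutamine (1 mM solution added). Buffer 45 mM KH2PO4 pH 8.2, 0.02% Tween-20; reads at t0 and 30 min RT.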
# PKM2 activator: increases activity of human pyruvate kinase M2; hit rate 0.34% among 260,000; Potency, µM (top dose mostly 57.5 µM), for the others: top-dose activation, usual class: activators; purified PKM2, Kinase-Glo ATP luminescence, activation; response scale: 0% is enzyme alone, no compound; AID 1631; also: potency is read from the fitted curve at half-maximal effect; nearly all actives have a fitted effect of over 55% in size
#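 Purified hPK-M2 (>95% pure) converted ADP (0.1 mM final) to ATP with 0.5 mM PEP in 50 mM imidazole pH7.2, KCl, MgCl2, Tween 20, BSA; 1 h at room temperature. ATP detected by Kinase-Glo luminescence.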
# rTrxR1 inhibitor: blocks rat thioredoxin reductase 1; Potency, µM (titrated, usually from 114 µM), without a hit: at the top dose activity change, negative = inhibition, hits mostly inhibitors; recombinant rTrxR1, NADPH fluorescence consumption, selenite substrate; hit rate 1% among 390,000; also: potency is read from the fitted curve at half-maximal effect; nearly all actives have a fitted effect of over 65% in size
#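 Rat TrxR1 (90 nM in the dispensed reagent) was pre-reduced with 400 uM NADPH for 5 min at room temperature, then incubated with compound for 15 min. After 400 uM selenite was added, NADPH fluorescence (Ex 340/Em 450 nm) was followed for 8 min.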
# IDH1 R132H inh: human IDH1 R132H inhibition; O75874; IDH1-R132H enzyme, NADPH consumption, diaphorase/resazurin fluorescence; Potency, µM (titrated, usually from 76.6 µM), for inactives: top-dose activity change, negative = inhibition, hits mostly inhibitors; hit rate 0.093% among 390,000; also: potency is read from the fitted curve at half-maximal effect; nearly all actives have a fitted effect of over 65% in size
# Target sequence (O75874 whole entry R132H, stated change not applied): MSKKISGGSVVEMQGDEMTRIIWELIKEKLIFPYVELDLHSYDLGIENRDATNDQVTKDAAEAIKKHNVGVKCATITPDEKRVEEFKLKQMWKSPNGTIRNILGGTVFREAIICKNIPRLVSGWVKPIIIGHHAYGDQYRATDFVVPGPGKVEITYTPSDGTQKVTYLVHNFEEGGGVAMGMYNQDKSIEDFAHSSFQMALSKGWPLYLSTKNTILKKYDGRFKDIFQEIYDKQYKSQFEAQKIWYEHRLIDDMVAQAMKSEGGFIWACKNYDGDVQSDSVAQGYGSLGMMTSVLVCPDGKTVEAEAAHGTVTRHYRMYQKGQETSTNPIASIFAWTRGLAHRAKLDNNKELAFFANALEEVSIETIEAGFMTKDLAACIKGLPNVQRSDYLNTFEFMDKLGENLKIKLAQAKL
#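 IDH1-R132H (0.5 ug/mL) preincubated 30 min with compound, then NADPH (0.016 mM) and alpha-KG (2 mM) added; 80 min at RT, pH 7.5. Remaining NADPH coupled via diaphorase/resazurin to fluorescence (540/590 nm); concentration-response curves normalized to no-enzyme control.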
# LDHA block: blocks human lactate dehydrogenase A; P00338; purified LDHA, NADH/diaphorase-resazurin fluorescence; stronger effect = lower value; activity change, % (values are at about 110 or 230 µM); hit rate 0.15% among 480,000; AID 1347041; in the data active = activity change below about -30%; inconclusive = mostly about -25% to -30%;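 also: plate controls were DMSO wells for no effect and wells without enzyme for full effect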
#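 Remaining NADH was detected by diaphorase (0.133 mg/mL) converting 37 µM resazurin to fluorescent resorufin, read at 0 and 20 minutes. The preceding 5-minute room-temperature reaction used 2 nM LDHA, 0.2 mM sodium pyruvate and 0.06 mM NADH at pH 7.4.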
# Numbers without * were called inactive; ? = inconclusive; nt = no result given; ! = not confirmed by another sample; [ ] = dose if it differs, or a comment. In the library only some 1.4% were active in any assay of this set; here they are far more common. Unless noted, calls follow the shape of the dose curve; as a rule, active = well fitted curve in the direction sought with a large enough effect; inconclusive = small, poorly fitted or top-dose-only effect, or another doubt; inactive = no such curve, though single readings can be large; an effect the other way counts as inactive or inconclusive. Unless noted, % is scaled to controls: 0 for no effect and ±100 for the full control effect.
SMILES,TrxR1 substrate,GLS inh,PKM2 activator,rTrxR1 inhibitor,IDH1 R132H inh,LDHA block
O=C(O)c1cccc(-n2cccc2/C=C/[N+](=O)[O-])c1,6%,10µM*,16%,10µM*,8%,5
Cc1oc(-c2ccccc2)nc1CS(=O)CC(=O)NC1CCCCCC1 (stereo not given),-15%,0%,nt,32µM*,-5%,0
NC(=O)CSc1oc(-c2ccco2)nc1S(=O)(=O)c1ccccc1,4%,-7%,9%,40µM*,-2%,0
CC[N+]1(C)CC2CCC(C)(C1)C2(C)C (stereo not given),2%[57.1 µM],-3%,-13%,23%,1%,-31*!
Cc1cccc(Oc2coc3cc(OC(C)C(=O)OCCC(C)C)ccc3c2=O)c1 (stereo not given),nt,nt,nt,nt,nt,2
CC1(C)C2CCC(C2)C1(C)NC(=O)CN1CCN(Cc2ccccc2)CC1 (stereo not given),10%[57.1 µM],10%,0%,14%[57.1 µM],18%,-40*
O=C1CS(=O)(=O)N(Cc2ccc(F)cc2)c2ccccc21,-6%,5%,nt,45µM*,2%,-1
O=C(NC1CCCC1)C(c1ccc(Cl)cc1)N(Cc1ccc(F)cc1)C(=O)CCl (stereo not given),4%,8%,3%,13µM*,2%,7
O=C(NCC(=O)N(Cc1ccco1)C(C(=O)NC1CCCC1)c1cccnc1)c1cccs1 (stereo not given),-2%,-1%,2%,-3%,1%,-1
CC1CN(S(=O)(=O)c2ccc(C(=O)Nc3nc(-c4cc5ccccc5o4)cs3)cc2)CC(C)O1 (stereo not given),32%,-4%,-2%,21%,6%,1
CCN(CC)CCCNC(=O)C1CCN(c2ncnc3nc[nH]c23)CC1,nt,nt,nt,nt,nt,4
COc1ccccc1Cn1c(=O)c2ccccc2n2c(SCC(=O)N3CCCCC3)nnc12,21%,16µM*,2%,14%,-1%,-6
CC(=O)Nc1sc(N/N=C\c2cccc(Cl)c2)nc1-c1cccs1,20%[57.1 µM],6%,?,25%[57.1 µM],2%,4
Cc1cc(C)cc(N(C(=O)c2nsc(Cl)c2Cl)C(C(=O)NC2CCCC2)c2ccc(O)cc2)c1 (stereo not given),-9%,2%,-1%,13%,-17%,1
CCc1nnc(NS(=O)(=O)c2ccc(NC(=S)NC(=O)c3ccc(F)cc3)cc2)s1,-3%,28%,-4%,18µM*,-13%,-7
O=C(NCc1ccncc1)c1ccccc1Nc1ccccc1,nt,nt,nt,nt,nt,-4
CC(=O)Oc1ccc(N2C(=O)C3C4C=CC(CO)(O4)C3C2=O)cc1 (stereo not given),9%[57.1 µM],16%,?,3.2µM*,1%,2
Cc1cc(SCC(=O)NC(=O)NCc2ccco2)nc2ccccc12,-2%,-2%,22%,71µM*,4%,-6
NS(=O)(=O)c1ccc(NC(c2ccccc2)c2ccccc2)c([N+](=O)[O-])c1,nt,nt,nt,nt,nt,3
CCSc1nnc(NC(=O)c2nc(S(=O)(=O)Cc3ccc(F)cc3)ncc2Cl)s1,-1%,-2%,nt,25µM*,9%,2
CC(=O)Cn1ncc(N2CCCCC2)c(Cl)c1=O,0%,3%,0%,12%,-4%,1
CCN(Cc1ccc(OC)c(F)c1)C(=O)CCl,3%,-3%,-4%,25µM*,6%,2
CCOc1ccc(N/C(=C(/C(Cl)=C(Cl)Cl)[N+](=O)[O-])n2cncn2)cc1,nt,nt,-7%,nt,nt,nt
CCC(=O)c1ccccc1OCCN1CCN(Cc2ccccc2)CC1,5%[57.1 µM],9%,0%,20%[57.1 µM],7%,-34*
COc1ccc(C2=Nn3c(nnc3-c3ccccc3Cl)SC2)cc1OC1CCCC1,-11%,18%,nt,7.1µM*,nt,0
O=C(NC1CCCCC1)C(c1ccc2ncccc2c1)N(Cc1ccc(F)cc1)C(=O)c1cccs1 (stereo not given),8%,7%,2%,28%,-3%,-12
COCCCNc1oc(COc2ccc(Cl)cc2Cl)nc1C#N,-9%,14%,8%,25µM*,4%,1
C=C(C)C(=O)Nc1cccc(C2=NOC3(C2)C[C@@H](C(N)=O)N(C(=O)/C=C/C=C/C)C3)c1 (stereo not given in full),-8%,11µM*,13µM*,?,-14%,1

# From PubChem BioAssay
